“And” between values parts separate entries of the source, which are not always exact repeats. Identical values can stand only once. The campaign covered roughly 5,500 compounds. About 2,000 (36%) were called active. About 18% were inconclusive and are not listed. Rule as the data show it: active = normalized growth mostly below about 0.91 (no sharp cut-off); inconclusive = no clear call, values can overlap the other calls; inactive = mostly above about 0.92. Some of the results follow.
Assay: chemical genetic growth profiling, strain panel (AID 1159580);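 also: tested at 20 µM; growth read once vehicle control cultures reached saturation at 30 °C; 1 = growth at the plate median or of vehicle wells; lower values mean less growth of the strain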
Settings: S. cerevisiae deletion strains, growth OD

Measured: normalized growth

C[C@]12CCC3C(CC[C@H]4C[C@@H](O)CC[C@]34C)C1CCC2=O (some centres undefined)
0.785 (active) and 0.897 (inactive): locus YHR030C, strain SLT2, stronger effect = lower value
active: locus YAL021C, strain ccr4, stronger effect = lower value 0.854 | locus YAL026C, strain drs2, stronger effect = lower value 0.505 | locus YBR009C, strain hhf1, stronger effect = lower value 0.896 | locus YCL029C, strain bik1, stronger effect = lower value 0.842 | locus YDL035C, strain GPR1, stronger effect = lower value 0.697 | locus YDL192W, strain arf1, stronger effect = lower value 0.838 | locus YDR137W, strain rgp1, stronger effect = lower value 0.48 | locus YDR162C, strain NBP2, stronger effect = lower value 0.585 | locus YDR195W, strain ref2 1.44 [resistant] | locus YDR318W, strain mcm21, stronger effect = lower value 0.764 | locus YDR392W, strain spt3, stronger effect = lower value 0.224 | locus YDR502C, strain sam2, stronger effect = lower value 0.749 | locus YEL061C, strain CIN8, stronger effect = lower value 0.908 | locus YER155C, strain BEM2, stronger effect = lower value 0.856 | locus YER167W, strain BCK2, stronger effect = lower value 0.872 | locus YFR010W, strain ubp6, stronger effect = lower value 0.9 | locus YGL086W, strain mad1, stronger effect = lower value 0.9 | locus YGL248W, strain PDE1, stronger effect = lower value 0.696 | locus YGL253W, strain hxk2, stronger effect = lower value 0.87 | locus YGR078C, strain PAC10, stronger effect = lower value 0.843 | locus YGR135W, strain pre9, stronger effect = lower value 0.711 | locus YHR129C, strain ARP1, stronger effect = lower value 0.766 | locus YHR142W, strain chs7, stronger effect = lower value 0.853 | locus YHR200W, strain rpn10, stronger effect = lower value 0.883 | locus YIL066C, strain RNR3, stronger effect = lower value 0.628 | locus YIR030C, strain dcg1, stronger effect = lower value 0.868 | locus YJL164C, strain tpk1, stronger effect = lower value 0.859 | locus YJL166W, strain qcr8, stronger effect = lower value 0.877 | locus YJL187C, strain SWE1 (second series), stronger effect = lower value 0.796 | locus YJR075W, strain HOC1, stronger effect = lower value 0.857 | locus YKL009W, strain mrt4, stronger effect = lower value 0.832
0.309 (active) and 0.911 (inactive): locus YJL095W, strain BCK1, stronger effect = lower value
inactive: locus YAL030W, strain snc1, stronger effect = lower value 1.01 | locus YBL061C, strain skt5, stronger effect = lower value 1.02 | locus YBR021W, strain FUR4, stronger effect = lower value 0.857 | locus YBR023C, strain chs3, stronger effect = lower value 0.989 | locus YBR171W, strain sec66, stronger effect = lower value 1.01 | locus YBR229C, strain ROT2, stronger effect = lower value 1.02 | locus YBR231C, strain swc5, stronger effect = lower value 1 | locus YBR279W, strain paf1, stronger effect = lower value 0.994 | locus YCL011C, strain gbp2, stronger effect = lower value 0.937 | locus YCL016C, strain dcc1, stronger effect = lower value 0.916 | locus YCL061C, strain MRC1, stronger effect = lower value 0.961 | locus YCL069W, strain vba3, stronger effect = lower value 1.01 | locus YCR088W, strain abp1, stronger effect = lower value 1.05 | locus YDL005C, strain med2, stronger effect = lower value 1.03 | locus YDL040C, strain nat1, stronger effect = lower value 1.05 | locus YDL074C, strain BRE1, stronger effect = lower value 0.792 | locus YDL101C, strain DUN1, stronger effect = lower value 0.918 | locus YDL185W, strain tfp1, stronger effect = lower value 0.949 | locus YDR001C, strain nth1, stronger effect = lower value 1.05 | locus YDR069C, strain doa4, stronger effect = lower value 0.979 | locus YDR101C, strain arx1, stronger effect = lower value 0.95 | locus YDR159W, strain sac3, stronger effect = lower value 0.938 | locus YDR297W, strain sur2, stronger effect = lower value 1.02 | locus YDR334W, strain swr1, stronger effect = lower value 1.08 | locus YDR335W, strain msn5, stronger effect = lower value 1.02 | locus YDR388W, stronger effect = lower value 0.935 | locus YEL003W, strain gim4, stronger effect = lower value 0.977 | locus YEL037C, strain rad23, stronger effect = lower value 1.03 | locus YEL061C, strain CIN8 (second series), stronger effect = lower value 1.04 | locus YER015W, strain faa2, stronger effect = lower value 1.04 | locus YER016W, strain bim1, stronger effect = lower value 1.03 | locus YER110C, stronger effect = lower value 1.03 | locus YER111C, strain swi4, stronger effect = lower value 1.03 | locus YER155C, strain BEM2 (second series), stronger effect = lower value 1 | locus YGL078C, strain dbp3, stronger effect = lower value 0.931 | locus YGL167C, strain pmr1, stronger effect = lower value 1.03 | locus YGL173C, strain kem1, stronger effect = lower value 0.943 | locus YGL227W, strain vid30, stronger effect = lower value 1.06 | locus YGL240W, strain doc1, stronger effect = lower value 0.968 | locus YHR013C, strain ard1, stronger effect = lower value 0.899 | locus YHR027C, strain rpn1, stronger effect = lower value 1.03 | locus YHR079C, strain IRE1 (second series), stronger effect = lower value 0.94 | locus YHR079C, strain IRE1, stronger effect = lower value 0.893 | locus YHR094C, strain hxt1, stronger effect = lower value 1.03 | locus YIL073C, strain SPO22, stronger effect = lower value 0.735 | locus YIL125W, strain kgd1, stronger effect = lower value 0.98 | locus YJL092W, strain hpr5, stronger effect = lower value 0.988 | locus YJL095W, strain BCK1 (second series), stronger effect = lower value 0.923 | locus YJL115W, strain asf1, stronger effect = lower value 1.04 | locus YJL129C, strain trk1, stronger effect = lower value 0.948 | locus YJL134W, strain LCB3, stronger effect = lower value 1.02 | locus YJL154C, strain vps35, stronger effect = lower value 1.06 | locus YJL168C, strain set2, stronger effect = lower value 1.03 | locus YJL187C, strain SWE1, stronger effect = lower value 1.03 | locus YJR043C, strain POL32, stronger effect = lower value 0.895 | locus YJR066W, strain TOR1, stronger effect = lower value 0.875

Reference: PubChem BioAssay AID1159580 (chemical genetic matrix, 2015)
